{"source": "PubChem BioAssay (EPA / NIEHS)", "note": "Inconclusive results are not listed. The source made the active and inactive calls. The calls were made as follows: active = hit-call score of the fitted dose curve at least 0.9, where 1 is the maximum; inconclusive = response in the unintended direction; inactive = score below 0.9.", "data": [{"biological_target": "Estrogen receptor beta (Homo sapiens) (UniProt Q92731)", "sequence (Q92731 whole entry, looked up)": "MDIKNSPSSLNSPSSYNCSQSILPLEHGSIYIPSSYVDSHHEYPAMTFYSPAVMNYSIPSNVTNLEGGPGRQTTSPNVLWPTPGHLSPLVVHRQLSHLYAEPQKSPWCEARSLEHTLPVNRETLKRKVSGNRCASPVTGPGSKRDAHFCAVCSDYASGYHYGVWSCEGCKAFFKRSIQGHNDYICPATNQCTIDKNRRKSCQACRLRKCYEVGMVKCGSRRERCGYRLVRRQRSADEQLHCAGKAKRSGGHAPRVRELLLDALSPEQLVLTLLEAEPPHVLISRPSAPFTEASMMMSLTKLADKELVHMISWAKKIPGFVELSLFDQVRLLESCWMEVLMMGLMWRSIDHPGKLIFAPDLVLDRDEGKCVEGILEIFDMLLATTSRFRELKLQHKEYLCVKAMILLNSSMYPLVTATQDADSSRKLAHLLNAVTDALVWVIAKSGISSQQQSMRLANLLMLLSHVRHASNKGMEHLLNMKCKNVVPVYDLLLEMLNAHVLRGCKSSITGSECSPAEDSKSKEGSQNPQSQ", "experiment": "OT_ER_ERbERb_0480: Odyssey Thera (OT) 8-hour HEK293T Protein-Complementation Assay for Estrogen Receptor-beta/-beta Homodimer (AID 2283357)", "experimental": "OT_ER_ERbERb_0480 is a cell-based assay that uses HEK293T, a human kidney cell line, with measurements taken at 8 hours after chemical dosing in a 384-well plate.OT_ER_ERbERb_0480 is one of one assay component(s) measured or calculated from the OT_ER_ERbERb_0480 assay. It is designed to make measurements of protein fragment complementation, a form of binding reporter, as detected with fluorescence intensity signals by Protein-fragment Complementation technology.Data from the assay component OT_ER_ERbERb_0480 was analyzed into 1 assay endpoint. This assay endpoint, OT_ER_ERbERb_0480, was analyzed in the positive analysis fitting direction relative to DMSO as the negative control and baseline of activity. Using a type of binding reporter, measures of receptor for gain-of-signal activity can be used to understand the binding at the pathway-level as they relate to the gene ESR2. Furthermore, this assay endpoint can be referred to as a primary readout, because the performed assay has only produced 1 assay endpoint. To generalize the intended target to other relatable targets, this assay endpoint is annotated to the nuclear receptor intended target family, where the subfamily is steroidal.\nProtein-fragment complementation assay, or PCA, is a method for the identification and quantification of protein-protein interactions. In the PCA, the proteins of interest (\"bait\" and \"prey\") are each covalently linked to fragments of a third protein (e.g. DHFR, which acts as a \"reporter\"). Interaction between the bait and the prey proteins brings the fragments of the reporter protein in close proximity to allow them to form a functional reporter protein whose activity can be measured. The OT ER beta / ER beta assay is a homodimer PCA of the ligand binding domain (LBD; amino acids 310-547) of human ER beta stably expressed in HEK293T cells. […] Cells are fixed in 4 percent formaldehyde and stained with Draq5 (BioStatus) to identify cells prior to signal detection. Fluorescent signal in the basal state of the assay is very low and is primarily punctuate and cytoplasmic. Modulation of this assay is quantified as an increase in mean fluorescence intensity in the nucleus (for agonists) or in the nucleus and cytoplasm (antagonists) relative to vehicle controls, and can be quantified on a high content imaging device or a laser scanning cytometer. The latter instrument is favored for this assay because of the rapid mode of data acquisition, the ability to acquire data from the entire cell population in a well (as opposed to a fraction of the well on the high content devices) and the larger dynamic range typically achieved with this instrument. To assess sensitivity of the ER beta/ER beta LBD assay to ligand, cells were treated with the ER agonist 17- beta-estradiol (E2) in 10-point concentration- response format for 8 hours and monitored response on a laser scanning plate cytometer (Acumen eX3; TTP Lab Tech).", "values": [{"smiles": "Cn1cc[nH]c1=S", "outcome": "inactive"}, {"smiles": "CCCCCCCCCCCCCCO", "outcome": "inactive"}, {"smiles": "Cc1cccc(O)c1C", "outcome": "inactive"}, {"smiles": "CC(C)c1nnc2ccc(-c3ocnc3-c3cc(F)ccc3F)cn12", "outcome": "inactive"}, {"smiles": "NC(=O)N1c2ccccc2C=Cc2ccccc21", "outcome": "inactive"}, {"smiles": "CCCCCCCC/C=C\\CCCCCCCC(=O)OC[C@@H](O)[C@H]1OC[C@H](O)[C@H]1O", "outcome": "inactive"}, {"smiles": "OC[C@H]1O[C@@H]2O[C@H]3[C@H](O)[C@@H](O)[C@@H](O[C@H]4[C@H](O)[C@@H](O)[C@@H](O[C@H]5[C@H](O)[C@@H](O)[C@@H](O[C@H]6[C@H](O)[C@@H](O)[C@@H](O[C@H]7[C@H](O)[C@@H](O)[C@@H](O[C@H]1[C@H](O)[C@H]2O)O[C@@H]7CO)O[C@@H]6CO)O[C@@H]5CO)O[C@@H]4CO)O[C@@H]3CO", "outcome": "inactive"}, {"smiles": "CCOc1ccc2[nH]cc(C(=O)NCc3ccccc3)c(=O)c2n1", "outcome": "inactive"}, {"smiles": "NC(N)=O", "outcome": "inactive"}, {"smiles": "OC[C@H]1O[C@@](CO)(O[C@H]2O[C@H](CO)[C@@H](O)[C@H](O)[C@H]2O)[C@@H](O)[C@@H]1O", "outcome": "inactive"}, {"smiles": "CCCCC(CC)C(=O)OCCOCCOCCOC(=O)C(CC)CCCC", "note": "(stereo not given)", "outcome": "inactive"}, {"smiles": "Cc1ccc(S(=O)(=O)NC(=O)NN2CCCCCC2)cc1", "outcome": "inactive"}, {"smiles": "COCc1nnc(-c2ccc[n+]([O-])c2)n1-c1c(Cl)c(Cl)cc2[nH]c(=O)c(=O)[nH]c12", "outcome": "inactive"}, {"smiles": "O=C(NO)C1(NS(=O)(=O)c2ccc(Oc3ccc(F)cc3)cc2)CCOCC1", "outcome": "inactive"}, {"smiles": "CCCc1ccccc1", "outcome": "inactive"}, {"smiles": "c1ccc(C(O[C@@H]2CCCN(CCc3ccc4c(c3)OCO4)C2)c2ccccc2)cc1", "outcome": "inactive"}, {"smiles": "CCCCCCCC1CCC(=O)O1", "note": "(stereo not given)", "outcome": "inactive"}, {"smiles": "c1ccc2cc3ccccc3cc2c1", "outcome": "inactive"}, {"smiles": "O=C1CN(N=Cc2ccc([N+](=O)[O-])o2)C(=O)N1", "outcome": "inactive"}, {"smiles": "CNC(C)=O", "outcome": "inactive"}, {"smiles": "C[C@@H](Oc1ccc(CNC(=O)c2cccnc2Oc2ccc3c(c2)OCO3)c(F)c1)C(=O)O", "outcome": "inactive"}, {"smiles": "CCc1cccc(CC)c1N", "outcome": "inactive"}, {"smiles": "CC(C)CC(C)O", "note": "(stereo not given)", "outcome": "inactive"}, {"smiles": "NNC(=O)c1ccncc1", "outcome": "inactive"}, {"smiles": "CCN(CC)C(=S)SSC(=S)N(CC)CC", "outcome": "inactive"}, {"smiles": "c1ccc2c(c1)-c1cccc3c1c-2cc1ccccc13", "outcome": "inactive"}, {"smiles": "O=C(O)CO", "outcome": "inactive"}, {"smiles": "CC(C)C(=O)Nc1ccc([N+](=O)[O-])c(C(F)(F)F)c1", "outcome": "inactive"}, {"smiles": "CCCCCCCCCCCCCCCCOS(=O)(=O)O", "outcome": "inactive"}, {"smiles": "O=S1(=O)CCCO1", "outcome": "inactive"}, {"smiles": "C=CCc1cc(S(=O)(=O)c2ccc(O)c(CC=C)c2)ccc1O", "outcome": "inactive"}, {"smiles": "O=C(O)c1cccc(C[C@@H]2COc3ccc(OCc4nc5cc(F)ccc5s4)cc3[C@@H]2O)c1", "outcome": "inactive"}, {"smiles": "O=C(O)[C@H](O)[C@@H](O)C(=O)O", "outcome": "inactive"}, {"smiles": "COc1cc2c(c(OC)c1OC)-c1ccc(OC)c(=O)cc1[C@@H](NC(C)=O)CC2", "outcome": "inactive"}, {"smiles": "CCc1ccc(O)c(C(C)(C)C)c1", "AC50": "11.9 µM (active)"}, {"smiles": "Cc1ncc([C@@H](CCCCCCc2ccc3c(n2)NCCC3)CC(=O)O)cn1", "outcome": "inactive"}, {"smiles": "NC(=O)N(O)[C@@H]1COc2cc(OCc3ccccc3)ccc21", "outcome": "inactive"}, {"smiles": "Cc1nc(-c2ccccn2)ncc1C(=O)Nn1cc(C)c2cc(F)ccc21", "outcome": "inactive"}, {"smiles": "CCn1nc(C)c2c1C(=O)NCC(c1ccc(O)cc1)=N2", "outcome": "inactive"}, {"smiles": "CCCCCCCCCC", "outcome": "inactive"}]}]}
